The values below come from PubChem BioAssay (EPA / NIEHS).

Active and inactive are the calls of the source. The calls were made as follows: active = hit-call score of the fitted dose curve at least 0.9, where 1 is the maximum; inactive = score below 0.9.

The assay in a line: ATG_ISRE_CIS: Attagene CIS-FACTORIAL HepG2 Assay for human Interferon Regulatory Factor 1 (IRF1) binding to an Interferon-Stimulated Response Element (ISRE) (AID 2282948). The settings on record: HepG2 ISRE cis-reporter (Attagene), mRNA transcription readout; actives raise or lower the signal. As for the experimental part: ATG_CIS is a cell-based, multiplexed-readout assay that uses HepG2, a human liver cell line, with measurements taken at 24 hours after chemical dosing in a 24-well plate.ATG_ISRE_CIS is one of 52 assay component(s) measured or calculated from the ATG_CIS assay. It is designed to make measurements of mRNA induction, a form of inducible reporter, as detected with fluorescence intensity signals by Reverse transcription polymerase chain reaction (RT-PCR) and Capillary electrophoresis technology.Data from the assay component ATG_ISRE_CIS was analyzed into 1 assay endpoint. This assay endpoint, ATG_ISRE_CIS, was analyzed with bidirectional fitting relative to DMSO as the negative control and baseline of activity. Using a type of inducible reporter, measures of mRNA for gain or loss-of-signal activity can be used to understand the reporter gene at the transcription factor-level as they relate to the gene IRF1. Furthermore, this assay endpoint can be referred to as a primary readout, because this assay has produced multiple assay endpoints where this one serves a reporter gene function. To generalize the intended target to other relatable targets, this assay endpoint is annotated to the dna binding intended target family, where the subfamily is interferon regulatory factors.
Human liver HepG2 cells are transiently transfected with multiple reporter transcription units (MRTUs) in 6-well plates using FuGene 6 reagent (Roche; 3 ml FuGene/1 mg DNA). The MRTU constructs are regulated by a cis-regulating element (promoter). […] A major difference between the CIS and TRANS system is that in CIS activities of endogenous TFs are measured, whereas the TRANS assay evaluates changes in activities of exogenous, chimeric NR-Gal4 proteins. […] At the end of 24 hour incubation, total RNA was isolated using TriZol reagent (Invitrogen). The isolated RNA is then reverse-transcribed using oligo(dT) primer and Mo-MLV reverse transcriptase (Invitrogen) with DNAse I (Ambion) treatment for 30 min. The one-tenth of the produced cDNA was amplified by PCR using Taq DNA polymerase (Invitrogen) and two reporter sequence-specific primers. The PCR products were fluorescently labeled by primer extension with 6-arboxyfluorescein (6-FAM) 5'-labeled reporter sequence-specific primer (2 min at 95 C, 20 s at 68 C and 10 min at 72 C) and these products were digested with 5U of HpaI (New England Biolabs) for 2h at 37 C. The fragments were purified using Qiaquick PCR columns (Qiagen), analyzed on an ABI 3130xL genetic analyzer (Applied Biosystems) with peak positions identified by using a set of X-rhodamine (ROX)-labeled MapMarker1000 molecular weight standards (BioVentures). The raw capillary electrophoresis data was processed using Attagraph software (Attagene).
For the compound `C1=Cc2ccccc2C1`, the compound was called inactive.
For `C=C(C)C(=O)OCCO`, the compound was classed as inactive.
For the compound `CCCCC(CC)COCC1CO1` (stereo not given), the call was inactive.
On the same count and under the same terms, the same measure for `CC(=O)OCc1ccco1`: “inactive”.
Take `c1ccc(CNCc2ccccc2)cc1`: the compound was called inactive.
What is called AC50 is the concentration giving half of the maximal activity seen. Turning to `O=[N+]([O-])C1(Br)COCOC1`, the half-maximal activity concentration (AC50) is 52.5 µM (active).
Turning to `CC(C)(C)c1ccc(-c2ccc(C(C)(C)C)cc2)cc1`, the compound was called inactive.
For `CC1=CC[C@H]2C[C@@H]1C2(C)C`, the outcome was inactive.
Take `O=C(OCC1CCC2OC2C1)C1CCC2OC2C1` (stereo not given): the call was inactive.
As for `CCN(CC)c1ccc(C(=O)c2ccccc2C(=O)O)c(O)c1`, the call was inactive.
As for `CCCCCCCCCCCSCC(=O)O`, the AC50 is 74.1 µM (active).
`COC(=O)c1ccccc1OC`: the compound was called inactive.
On the same count and under the same terms, the same measure for `Cc1oncc1C(=O)Nc1ccc(C(F)(F)F)cc1`: “inactive”; for `CCc1c(C(=O)O)c(=O)cnn1-c1ccc(Cl)cc1`: “inactive”; for `O=Nc1ccc(O)cc1`: “inactive”.
Same read-out and setting: the same measure for `Cc1cc(C)c(C)c(C)c1`: “inactive”; for `C[C@]12C=CC(=O)C=C1CC[C@@H]1[C@@H]2[C@@H](O)C[C@@]2(C)[C@H]1CC[C@]2(O)C(=O)CO`: “inactive”.
As to `O=S(=O)(O)c1ccccc1C=Cc1ccc(-c2ccc(C=Cc3ccccc3S(=O)(=O)O)cc2)cc1`, the result was inactive.
In the case of `CCCCCCCCCCc1ccccc1`, the outcome was inactive.
On to `Cc1cccc(N(C)C(=S)Oc2ccc3ccccc3c2)c1`, for which the call was inactive.
For `CC(C)CCCCCOC(=O)CCS`, the compound was called inactive.
Take `Cc1cnc(NC(=O)C2=C(O)c3ccccc3S(=O)(=O)N2C)s1`: the compound was called inactive.
Consider `CCOC(=O)Cc1cccc2ccccc12`, for which the compound was called inactive.
In the case of `O=C1CCC(=O)N1Cl`, the compound was classed as inactive.
As to `CC(C)c1ccc2cc(C(C)C)ccc2c1`, the compound was classed as inactive.
With `ON(Cc1ccccc1)Cc1ccccc1`, the compound was called inactive.
The same measure, in the same setting: the same measure for `CCC(C)OC(=O)c1ccc(O)cc1` (stereo not given): “inactive”; for `Cc1ccc(N)c([N+](=O)[O-])c1`: “inactive”; for `CCCOC(=O)CCCCC(=O)OCCC`: “inactive”.
As for `C=CC(C)(CCC=C(C)C)OC(=O)CC(C)C` (stereo not given), the AC50 is 147 µM (active).
With `OC1OCCOC1O` (stereo not given), the compound was classed as inactive.
The same measure, in the same setting: the same measure for `C=C1[C@H]2CC[C@@H]3[C@H]2C(C)(C)CCC[C@]13C`: “inactive”; for `NC(=O)OCC(COC(N)=O)c1ccccc1`: “inactive”.
For the compound `Cc1cc(C)c(C)cc1C`, the outcome was inactive.
On to `COC(=O)/C=C\C(=O)O`, for which the result was inactive.
With `CC=CCO`, the compound was classed as inactive.
In the case of `CC(C)=CCC/C(C)=C\C#N`, the compound was called inactive.
On to `CCCCCCCC/C=C\CCCCCCCC(=O)OCCO`, for which the outcome was inactive.
As for `COC(=O)c1sccc1S(N)(=O)=O`, the compound was called inactive.
Consider `NC(=O)c1ccccc1O`, for which the compound was called inactive.
